Reference: PubChem BioAssay (NCI)
This is part of a sample that, as a whole, favours compounds with a hit. Of some 79,000 tested, about 15% had one in any assay. Values without a mark were called inactive. Active and inactive are the calls of the source. Cut-off read from the data, not from the text of the source: active = growth inhibition above about 70%; inactive = the rest.

Key:
[1] = NCI Yeast Anticancer Drug Screen. Data for the rad50 strain (AID 155);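 note: 0% = growth of vehicle-only cultures of the same strain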; details: S. cerevisiae rad50 strain growth inhibition, active compounds read high
In short: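 Growth of the mutant yeast was measured after compound exposure and referenced to vehicle-treated cultures.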

[2] = NCI Yeast Anticancer Drug Screen. Data for the mec2-1 strain (AID 157); details: S. cerevisiae mec2-1 strain, active compounds read high
In short: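 Compounds were applied to mec2-1 yeast cells. Their growth was then compared with that of vehicle-treated cultures to give growth inhibition.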

[3] = NCI Yeast Anticancer Drug Screen. Data for the sgs1 mgt1 strain (AID 161);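 note: 0% = growth of cultures given vehicle only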; details: S. cerevisiae sgs1 mgt1 strain, active compounds read high
In short: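 Compounds are added to genetically altered yeast, and growth is compared with cultures given vehicle alone to give percent inhibition.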

[4] = NCI Yeast Anticancer Drug Screen. Data for the cln2 rad14 strain (AID 165);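 note: 0% = growth equal to vehicle treated cultures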; details: S. cerevisiae cln2 rad14 strain, active compounds read high
In short: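 Strain: cln2 rad14 yeast, altered in cell cycle control and DNA damage repair. Read-out: growth inhibition vs vehicle.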

[5] = NCI Yeast Anticancer Drug Screen. Data for the bub3 strain (AID 167); details: S. cerevisiae bub3 mutant strain, active compounds read high
In short: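 Whole-cell yeast assay. The mutant strain was incubated with compounds, and growth inhibition was determined by comparison with vehicle-treated cells.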

[6] = NCI Yeast Anticancer Drug Screen. Data for the mlh1 rad18 strain (AID 175); details: S. cerevisiae mlh1 rad18 strain growth inhibition, active compounds read high
In short: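 A repair-deficient yeast strain is exposed to test compound, and growth is scored relative to vehicle-treated controls.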

[7] = at 5.0 µM (retest, dose inferred, filed as 0.5)
[8] = at 50.0 µM (retest, dose inferred, filed as 5.0)

C[CH2][Sn]([Br])([CH2]C)[c]1ccccc1CN(C)C
growth inhibition [1, 7]: 30% | growth inhibition [1, 8]: 76% (active) | growth inhibition ([1]; at 50.0 µM): 46.2% | growth inhibition [2, 7]: 23% | growth inhibition [2, 8]: 69% | growth inhibition ([2]; at 50.0 µM): 65.5% | growth inhibition [3, 7]: 9% | growth inhibition [3, 8]: 77% (active) | growth inhibition ([3]; at 50.0 µM): 87.8% (active) | growth inhibition [4, 7]: 34% | growth inhibition [4, 8]: 53% | growth inhibition ([4]; at 50.0 µM): 71.2% (active) | growth inhibition [5, 7]: 11% | growth inhibition [5, 8]: 78% (active) | growth inhibition ([5]; at 50.0 µM): 86.8% (active) | growth inhibition [6, 7]: 22% | growth inhibition [6, 8]: 79% (active) | growth inhibition ([6]; at 50.0 µM): 86.7% (active)

CCOC(=O)C(c1ccsc1)P(=O)(OCC)OCC (configuration not stated)
growth inhibition [1, 7]: 11% | growth inhibition [1, 8]: 60% | growth inhibition ([1]; at 50.0 µM): 69.2% | growth inhibition [2, 7]: -21% | growth inhibition [2, 8]: 74% (active) | growth inhibition ([2]; at 50.0 µM): 66.7% | growth inhibition [3, 7]: 12% | growth inhibition [3, 8]: 53% | growth inhibition ([3]; at 50.0 µM): 60.6% | growth inhibition [4, 7]: 19% | growth inhibition [4, 8]: 68% | growth inhibition ([4]; at 50.0 µM): 57% | growth inhibition [5, 7]: 8% | growth inhibition [5, 8]: 87% (active) | growth inhibition ([5]; at 50.0 µM): 67.3% | growth inhibition [6, 7]: 4% | growth inhibition [6, 8]: 84% (active) | growth inhibition ([6]; at 50.0 µM): 60.9%

COc1ccc2nc3ccccc3c(NCCCCN(C)CCCl)c2c1
growth inhibition [1, 7]: 58% | growth inhibition [1, 8]: 86% (active) | growth inhibition ([1]; at 50.0 µM): 77.2% (active) | growth inhibition [2, 7]: 23% | growth inhibition [2, 8]: 87% (active) | growth inhibition ([2]; at 50.0 µM): 70.8% (active) | growth inhibition [3, 7]: 42% | growth inhibition [3, 8]: 99% (active) | growth inhibition ([3]; at 50.0 µM): 83.9% (active) | growth inhibition [4, 7]: 34% | growth inhibition [4, 8]: 98% (active) | growth inhibition ([4]; at 50.0 µM): 70% | growth inhibition [5, 7]: 46% | growth inhibition [5, 8]: 99% (active) | growth inhibition ([5]; at 50.0 µM): 62.6% | growth inhibition [6, 7]: 61% | growth inhibition [6, 8]: 91% (active) | growth inhibition ([6]; at 50.0 µM): 75.6% (active)

CC12CCC(=O)C=C1CCC1C2CCC2(C)C(O[Si](C)(C)OC3CCC4C5CCC6=CC(=O)CCC6(C)C5CCC34C)CCC12 (configuration not stated)
growth inhibition [1, 7]: 3% | growth inhibition [1, 8]: 44% | growth inhibition ([1]; at 50.0 µM): 98.8% (active) | growth inhibition [2, 7]: -12% | growth inhibition [2, 8]: 16% | growth inhibition ([2]; at 50.0 µM): 98.7% (active) | growth inhibition [3, 7]: 0% | growth inhibition [3, 8]: 37% | growth inhibition ([3]; at 50.0 µM): 95.8% (active) | growth inhibition [4, 7]: 1% | growth inhibition [4, 8]: 33% | growth inhibition ([4]; at 50.0 µM): 58.4% | growth inhibition [5, 7]: -1% | growth inhibition [5, 8]: 0% | growth inhibition ([5]; at 50.0 µM): 97.1% (active) | growth inhibition [6, 7]: 6% | growth inhibition [6, 8]: 53% | growth inhibition ([6]; at 50.0 µM): 96.8% (active)

O=[As]c1cccc2ccccc12 (configuration not stated)
growth inhibition [1, 7]: 99% (active) | growth inhibition [1, 8]: 99% (active) | growth inhibition ([1]; at 50.0 µM): 99.3% (active) | growth inhibition [2, 7]: 100% (active) | growth inhibition [2, 8]: 100% (active) | growth inhibition ([2]; at 50.0 µM): 99.6% (active) | growth inhibition [3, 7]: 99% (active) | growth inhibition [3, 8]: 99% (active) | growth inhibition ([3]; at 50.0 µM): 99.7% (active) | growth inhibition [4, 7]: 100% (active) | growth inhibition [4, 8]: 99% (active) | growth inhibition ([4]; at 50.0 µM): 99.2% (active) | growth inhibition [5, 7]: 99% (active) | growth inhibition [5, 8]: 99% (active) | growth inhibition ([5]; at 50.0 µM): 99.3% (active) | growth inhibition [6, 7]: 99% (active) | growth inhibition [6, 8]: 99% (active) | growth inhibition ([6]; at 50.0 µM): 99.3% (active)

C/C1=C\[C@H](C)C[C@H](C)OC(=O)C[C@H](c2ccc(O)cc2)NC(=O)[C@@H](Cc2c(Br)[nH]c3ccccc23)N(C)C(=O)[C@H](C)NC(=O)[C@@H](C)C1
growth inhibition [1, 7]: 67% | growth inhibition [1, 8]: 98% (active) | growth inhibition ([1]; at 50.0 µM): 84.8% (active) | growth inhibition [2, 7]: 88% (active) | growth inhibition [2, 8]: 99% (active) | growth inhibition ([2]; at 50.0 µM): 81.3% (active) | growth inhibition [3, 7]: 98% (active) | growth inhibition [3, 8]: 99% (active) | growth inhibition ([3]; at 50.0 µM): 88.7% (active) | growth inhibition [4, 7]: 97% (active) | growth inhibition [4, 8]: 99% (active) | growth inhibition ([4]; at 50.0 µM): 81.5% (active) | growth inhibition [5, 7]: 99% (active) | growth inhibition [5, 8]: 99% (active) | growth inhibition ([5]; at 50.0 µM): 77.1% (active) | growth inhibition [6, 7]: 82% (active) | growth inhibition [6, 8]: 98% (active) | growth inhibition ([6]; at 50.0 µM): 80% (active)

O=C(Nc1ccccc1)c1cc([N+](=O)[O-])ccc1O.[Ni]
growth inhibition [1, 7]: 51% | growth inhibition [1, 8]: 45% | growth inhibition ([1]; at 50.0 µM): 69.3% | growth inhibition [2, 7]: 34% | growth inhibition [2, 8]: 37% | growth inhibition ([2]; at 50.0 µM): 57.6% | growth inhibition [3, 7]: 34% | growth inhibition [3, 8]: 100% (active) | growth inhibition ([3]; at 50.0 µM): 77.5% (active) | growth inhibition [4, 7]: 46% | growth inhibition [4, 8]: 100% (active) | growth inhibition ([4]; at 50.0 µM): 33.5% | growth inhibition [5, 7]: 54% | growth inhibition [5, 8]: 99% (active) | growth inhibition ([5]; at 50.0 µM): 59.8% | growth inhibition [6, 7]: 38% | growth inhibition [6, 8]: 36% | growth inhibition ([6]; at 50.0 µM): 52.3%

COS(=O)(=O)c1ccccc1
growth inhibition [1, 7]: 8% | growth inhibition [1, 8]: -2% | growth inhibition ([1]; at 50.0 µM): -2.5% | growth inhibition [2, 7]: 0% | growth inhibition [2, 8]: -2% | growth inhibition ([2]; at 50.0 µM): -2.4% | growth inhibition [3, 7]: -4% | growth inhibition [3, 8]: 4% | growth inhibition ([3]; at 50.0 µM): 11.6% | growth inhibition [4, 7]: 7% | growth inhibition [4, 8]: -4% | growth inhibition ([4]; at 50.0 µM): -16.8% | growth inhibition [5, 7]: 1% | growth inhibition [5, 8]: 39% | growth inhibition ([5]; at 50.0 µM): -4.55% | growth inhibition [6, 7]: 8% | growth inhibition [6, 8]: -1% | growth inhibition ([6]; at 50.0 µM): 10.3%

CC(C)(C)S.[Hg]
growth inhibition [1, 7]: 68% | growth inhibition [1, 8]: 98% (active) | growth inhibition ([1]; at 50.0 µM): 99.5% (active) | growth inhibition [2, 7]: 99% (active) | growth inhibition [2, 8]: 98% (active) | growth inhibition ([2]; at 50.0 µM): 99.7% (active) | growth inhibition [3, 7]: 98% (active) | growth inhibition [3, 8]: 99% (active) | growth inhibition ([3]; at 50.0 µM): 99.7% (active) | growth inhibition [4, 7]: 99% (active) | growth inhibition [4, 8]: 99% (active) | growth inhibition ([4]; at 50.0 µM): 99.2% (active) | growth inhibition [5, 7]: 89% (active) | growth inhibition [5, 8]: 99% (active) | growth inhibition ([5]; at 50.0 µM): 99.5% (active) | growth inhibition [6, 7]: 75% (active) | growth inhibition [6, 8]: 99% (active) | growth inhibition ([6]; at 50.0 µM): 99.5% (active)
